Screens: PubChem BioAssay, National Center for Advancing Translational Sciences (NCATS)
FLuc inh = Photinus pyralis luciferase inhibition; P08659; purified P. pyralis luciferase, luminescence, biochemical; Potency, µM (titrated, usually from 115 µM), hits mostly inhibitors; hit rate 2.5% among 76,000; AID 1347043; further: on the % scale 0 is the no-effect control and ±100 the full control effect; nearly all actives have a fitted effect of over 65% in size
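Cell-free enzyme assay, 10nM P. pyralis luciferase, luciferin and ATP each at 10uM. Inhibition profiled over a 6-point titration, read as luminescence.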
hNpr1 antagonist = blocks ANP-stimulated signaling of human Npr1 receptor | hit rate 1.6% among 76,000 | HEK293 hNpr1 GloSensor cGMP, ANP-stimulated luminescence | AID 1347048 | Potency, µM (doses to about 46.3 µM), for inactives: at the top dose activity change, negative = inhibition, most hits filed as inhibitors; calls by dose curve; further: on the % scale 0 is the no-effect control and ±100 the full control effect; nearly all actives have a fitted effect of over 60% in size
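Compound pre-incubated 30 min at room temperature on GloSensor-loaded HEK293 cells stably carrying hNpr1 and the pGS-40F cGMP biosensor. Stimulation uses hNppA at 0.1 nM final; luminescence is taken at baseline and 20 min post-agonist.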
3T3 cytotox = kills NIH 3T3 cells; NIH 3T3 viability, CellTiter-Glo ATP luminescence, 48-72 h; Potency, µM (series often up to 96.7 µM), for the others: at the highest dose activity change, negative = cytotoxicity, hits mostly inhibitors; hit rate 4.3% among 94,000; AID 1345082; further: on the % scale 0 is the no-effect control and ±100 the full control effect; nearly all actives have a fitted effect of over 55% in size
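NIH 3T3 cells at 400 cells/well received 23 nL of compound by pintool and were incubated 48 or 72 h at 37 °C. Viability was read as ATP-coupled CellTiter-Glo luminescence.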
HEK cytotox = kills HEK 293 cells; AID 1345083; HEK 293 viability, ATP luminescence (CellTiter-Glo), 48-72 h; hit rate 6.6% among 94,000; Potency, µM (top dose mostly 115 µM), for the others: top-dose activity change, negative = cytotoxicity, actives largely listed as inhibitors; further: on the % scale 0 is the no-effect control and ±100 the full control effect; nearly all actives have a fitted effect of over 60% in size
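CellTiter-Glo luminescence (cellular ATP) was read after 48 or 72 hr of compound exposure at 37 degree Celsius. Cells were HEK 293 plated at 250 cells/well.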
GPT2 inhibitor = GPT2 alanine aminotransferase inhibition; Q8TD30; AID 1671188; hit rate 0.25% among 100,000; Recombinant GPT2, coupled pyruvate oxidase/HRP Amplex Red fluorescence; Potency, µM (series often up to 57.7 µM), without a hit: top-dose activity change, negative = inhibition, actives largely listed as inhibitors; further: on the % scale 0 is the no-effect control and ±100 the full control effect; nearly all actives have a fitted effect of over 60% in size
Target sequence (Q8TD30 whole entry, looked up): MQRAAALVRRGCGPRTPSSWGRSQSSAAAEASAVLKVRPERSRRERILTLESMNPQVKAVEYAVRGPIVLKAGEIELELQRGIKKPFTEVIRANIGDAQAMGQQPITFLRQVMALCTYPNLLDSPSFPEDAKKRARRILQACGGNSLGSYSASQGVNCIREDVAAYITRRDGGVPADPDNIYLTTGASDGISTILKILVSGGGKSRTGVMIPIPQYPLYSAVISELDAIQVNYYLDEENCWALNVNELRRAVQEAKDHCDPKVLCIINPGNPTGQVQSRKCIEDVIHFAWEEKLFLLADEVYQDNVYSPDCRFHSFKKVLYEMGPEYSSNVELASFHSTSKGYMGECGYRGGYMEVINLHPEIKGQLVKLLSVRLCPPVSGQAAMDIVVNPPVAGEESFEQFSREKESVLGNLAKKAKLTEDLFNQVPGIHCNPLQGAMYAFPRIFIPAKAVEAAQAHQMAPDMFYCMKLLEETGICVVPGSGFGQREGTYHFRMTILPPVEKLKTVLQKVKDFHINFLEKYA
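Recombinant GPT2 (10ng/uL) with 250uM a-KG and 2mM L-alanine, 30 min at room temperature, in HEPES pH 7.5 buffer. Pyruvate detected by pyruvate oxidase/HRP/Amplex Red fluorescence after 30 min in the dark; AOA (50uM) as positive control.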
Npr1 antag conf = confirmation of human Npr1 natriuretic peptide receptor antagonists; shares compounds with hNpr1 antagonist; HEK293 hNpr1 cGMP GloSensor luminescence, ANP-stimulated; Potency, µM (top dose mostly 57.6 µM), for the others: at the highest dose activity change, negative = inhibition, actives largely listed as inhibitors; hit rate 76% among 1,400; AID 1347044; calls by dose curve; further: nearly all actives have a fitted effect of over 70% in size
Npr2 selectivity = selectivity test of Npr1 antagonists against human Npr2; Potency, µM (titrated, usually from 57.6 µM), without a hit: top-dose activity change, negative = inhibition, hits mostly inhibitors; HEK293 hNpr2 GloSensor cGMP luminescence, CNP-stimulated; hit rate 67% among 1,400; shares compounds with hNpr1 antagonist; calls by dose curve; further: nearly all actives have a fitted effect of over 70% in size
FLuc counter = inhibits firefly luciferase, false Npr1 antagonist flag. shares compounds with hNpr1 antagonist. hit rate 0.7% among 1,400. Potency, µM (doses to about 57.6 µM), for inactives: top-dose activity change, negative = inhibition, actives largely listed as inhibitors. AID 1347047. purified FLuc enzyme, luminescence, Km substrate; further: 0% is about no effect
GloSensor ctrl = counter-screen for Npr1 antagonists: GloSensor control cell line. shares compounds with hNpr1 antagonist. HEK293 GloSensor cGMP, SNP-stimulated, luminescence. Potency, µM (top dose mostly 57.6 µM), for inactives: at the top dose activity change, negative = inhibition, actives largely listed as inhibitors. hit rate 69% among 1,400. AID 1347051; calls by dose curve; further: on the % scale 0 is the no-effect control and ±100 the full control effect; nearly all actives have a fitted effect of over 70% in size
* marks the source's active call; other numbers are inactive results; [ ] = another dose, or the depositor's remark. Hits are enriched below; roughly 10% of the tested compounds scored in any of these assays. Unless noted, the call rests on the fitted dose curve; in most records, active means well fitted curve in the direction sought with a large enough effect; inconclusive means small, poorly fitted or top-dose-only effect, or another doubt; inactive means no such curve, though single readings can be large; an effect the other way counts as inactive or inconclusive. Potency means the concentration at half of the fitted maximal effect.

For C[S+](=O)([O-])N1C2CCC1CN(c1ccc(C(F)(F)F)cc1)C2 the results were 3T3 cytotox inconclusive, HEK cytotox inconclusive and GPT2 inhibitor inactive.
`O=C1NN=C(c2cccnc2)C12CCN([S+](=O)([O-])c1cccc(C(F)(F)F)c1)CC2` gave FLuc inh inactive, hNpr1 antagonist inconclusive, 3T3 cytotox inconclusive, HEK cytotox inconclusive, GPT2 inhibitor inconclusive, Npr1 antag conf 22µM*, Npr2 selectivity 22µM*, FLuc counter 2% and GloSensor ctrl 24µM*.
For O=C(NCc1ccncc1)c1nc2c(o1)CCN(Cc1ccccc1F)CC2 the results were FLuc inh inactive, hNpr1 antagonist inconclusive, 3T3 cytotox -26%[138 µM], HEK cytotox inconclusive and GPT2 inhibitor 1%[88.5 µM].
For CC(C)NC(=O)c1cnc2c(c1)N(C(=O)Cc1cccc(C(F)(F)F)c1)CCC2 the results were FLuc inh inactive, hNpr1 antagonist 2%[70.6 µM], 3T3 cytotox inconclusive, HEK cytotox -16%[172 µM] and GPT2 inhibitor -28%[88.5 µM].
For CC(=O)Nc1ccccc1-c1c(C)nn2c1N(C(=O)c1ccc(Oc3ccccc3)cc1)CCC2 the results were FLuc inh inactive, hNpr1 antagonist 11µM*, 3T3 cytotox inconclusive, HEK cytotox inconclusive, GPT2 inhibitor inconclusive, Npr1 antag conf 19µM*, Npr2 selectivity 17µM*, FLuc counter 1% and GloSensor ctrl 17µM*.
Screening CC1(C)CNC(=O)c2nc(CCSCc3ccco3)[nH]c2C1 returned FLuc inh inactive, hNpr1 antagonist -1%, 3T3 cytotox 0%, HEK cytotox 0% and GPT2 inhibitor 0%.
`O=C(c1nc2sccn2c1-c1ccc(F)cc1)N1CCOCC1` gave 3T3 cytotox -8%[138 µM], HEK cytotox 4%[172 µM] and GPT2 inhibitor inactive.
O=C(c1cccc2[nH]ccc12)N1CCCC(n2cc(-c3nc(C4CC4)no3)nn2)C1 (stereo not given) was read as FLuc inh inactive, hNpr1 antagonist 11µM*, 3T3 cytotox inconclusive, HEK cytotox inconclusive, GPT2 inhibitor inactive, Npr1 antag conf 27µM*, Npr2 selectivity inconclusive, FLuc counter -1% and GloSensor ctrl inconclusive.
Screening COc1cccc(CNC[C@H]2O[C@H](Cc3cc(CN4CCOCC4)on3)CC[C@@H]2O)c1 returned FLuc inh inactive, hNpr1 antagonist 0%[70.6 µM], 3T3 cytotox 0%[174 µM], HEK cytotox -22%[172 µM] and GPT2 inhibitor -4%[88.5 µM].
`CNC(=O)c1cc(-c2ccccc2C)cc2c1OCCN2Cc1cccnc1` gave FLuc inh inactive, hNpr1 antagonist inconclusive, 3T3 cytotox inconclusive, HEK cytotox inconclusive, GPT2 inhibitor -8%[88.5 µM], Npr1 antag conf inconclusive, Npr2 selectivity inconclusive, FLuc counter 2%[86.2 µM] and GloSensor ctrl -18%[86.2 µM].
Screening CC(=O)Nc1ccc(S(=O)(=O)N[C@H]2CO[C@H]3[C@@H]2OC[C@H]3OC(=O)Nc2cccc3ccccc23)cc1 returned FLuc inh inactive, hNpr1 antagonist -28%, 3T3 cytotox inconclusive, HEK cytotox -20%, GPT2 inhibitor -5%, Npr1 antag conf -3%, Npr2 selectivity -2%, FLuc counter -3% and GloSensor ctrl -1%.
COc1ccc(NC(=O)c2ccc(-c3nnc4ccc(NC(=O)C5CCC5)cn34)cc2)cc1 was read as FLuc inh inactive, hNpr1 antagonist -30%, 3T3 cytotox -4%, HEK cytotox inconclusive, GPT2 inhibitor inactive, Npr1 antag conf inconclusive, Npr2 selectivity -29%, FLuc counter -19% and GloSensor ctrl -23%.
Cc1nn(C)c(C)c1CCC(=O)N1CCC(Cc2noc(-c3ccc(F)cc3)n2)C1 (stereo not given) was read as FLuc inh inactive, hNpr1 antagonist 16µM*, 3T3 cytotox inconclusive, HEK cytotox inconclusive, GPT2 inhibitor 3%, Npr1 antag conf 27µM*, Npr2 selectivity inconclusive, FLuc counter 2% and GloSensor ctrl 34µM*.
O=C(CC1=C2CCCCC2N(Cc2ccccc2)C1=O)NCCc1c[nH]c2ccccc12 (stereo not given) was read as FLuc inh inactive, hNpr1 antagonist -19%, 3T3 cytotox inconclusive, HEK cytotox inconclusive and GPT2 inhibitor 3%.
Screening CC(C)CCN1CCn2c(nn(-c3cccc(Cl)c3)c2=O)C1 returned 3T3 cytotox inconclusive, HEK cytotox inconclusive and GPT2 inhibitor -11%.
For COc1cccc(Nc2ncc(-c3cccc(N(C)C)c3)c3c2OCC3)c1 the results were FLuc inh inconclusive, hNpr1 antagonist inconclusive, 3T3 cytotox inconclusive, HEK cytotox -66%[172 µM] and GPT2 inhibitor 2%[88.5 µM].
For COc1cccc(-c2cc(C3CCN(C(=O)c4ccccc4Br)CC3)[nH]n2)c1 the results were FLuc inh inactive, hNpr1 antagonist 18µM*, 3T3 cytotox inconclusive, HEK cytotox 28µM*, GPT2 inhibitor inactive, Npr1 antag conf 24µM*, Npr2 selectivity 24µM*, FLuc counter 0% and GloSensor ctrl 22µM*.
For CCN1CCN(C(=O)c2ccc3nc(-c4cccc(C)n4)oc3c2)CC1 the results were 3T3 cytotox -25%[138 µM], HEK cytotox -12%[172 µM] and GPT2 inhibitor inactive.
Cc1ccc(CNC(=O)c2ccc3c(c2)CN(Cc2cncs2)CCO3)cc1 was read as FLuc inh inactive, hNpr1 antagonist -11%, 3T3 cytotox -9%, HEK cytotox inconclusive and GPT2 inhibitor -5%.
